Out of some 1,800 compounds screened, about 15 (0.8%) were called active. How the calls were made is not given here. Not all results are given here. Entries with a potency or affinity are not part of this list.

The test can be described thus: antiviral activity against H1N1 influenza, dose response, cell-based, strain KY136 (AID 540257). The settings on record: H1N1 KY136 influenza antiviral cell assay, % inhibition; series mostly up to 40 µM.
With `c1ccc(-c2cn(C[C@H]3CC[C@@H]([C@@H]4CC[C@H](Cn5cc(-c6ccccn6)nn5)O4)O3)nn2)nc1`, the outcome was inactive.

Turning to `Cc1nnc2sc(SCC(=O)Nc3ccc(Cl)cc3)nn2c1=O`, the compound was called inactive.

Consider `CC(=O)N/C(=C/c1ccc(OC(F)F)cc1)C(=O)O`, for which the call was inactive.

As for `Cc1[nH]c(=O)[nH]c1C(=O)CCCCC(=O)O`, the result was inactive.

Turning to `COc1ccc(C2Nc3ccccc3C(=O)N2c2ccccc2)cc1CSc1ccccn1` (configuration not stated), the result was inactive.

For `Cc1ccc(C(=O)Nc2ccccc2C(=O)NCC2CCCO2)cc1` (configuration not stated), the call was inactive.

For the compound `CCOc1cccc(-c2c(C(=O)N/N=C(\C)c3ccccn3)nnn2-c2nonc2N)c1`, the outcome was inactive.

`O=C1NCCCC1C(=O)N/N=C/c1cc([N+](=O)[O-])ccc1O` (configuration not stated): the call was inactive.

Take `C/C(=N\NC(=O)c1cccc(Br)c1)c1ccccn1`: the compound was called inactive.

On to `COc1ccc(NC(=O)CSc2nc3ccccc3nc2N2CCCC2)c(OC)c1`, for which the compound was classed as inactive.

On to `COCc1cc(C)n(CC(=O)Nc2cccc(C)c2)c(=O)c1C#N`, for which the result was inactive.

With `COc1ccc(/C=C/C(=O)NCCn2c(C)cc3ccccc32)cc1OC`, the call was inactive.

As to `CCN1C(=O)/C(=C2\SC(=S)N(CCCOC)C2=O)c2ccccc21`, the compound was called inactive.

Regarding `O=c1c2ccccc2ncn1C1CCCCC1`, the compound was classed as inactive.

For the compound `CCOC(=O)C1CCN(C(c2cccc(OC)c2)c2sc3nc(C)nn3c2O)CC1` (configuration not stated), the result was inactive.

For the compound `COc1ccccc1/C=N/NC(=O)c1[nH]c(C)c(C(=O)N/N=C/c2ccccc2OC)c1C`, the outcome was inactive.

As to `CCCCN1C2=C(C(=O)CC(C)(C)C2)C(c2ccccc2)C2=C1c1ccccc1C2=O` (configuration not stated), the outcome was inactive.

For the compound `C(=N\c1c(-c2ccccc2)nc2n1CCS2)/c1ccccc1`, the call was inactive.

Consider `CN(C)c1ccc(/C=C/C=C2/C(=O)NC(=O)N(c3ccccc3)C2=O)cc1`, for which the compound was classed as inactive.

As to `CC(=O)Oc1ccc(C(=O)Nc2ccccc2C(=O)NCC(C)C)cc1`, the compound was classed as inactive.

With `CC(=O)Nc1cccc(NC(=O)CSc2ccc(-c3ccccn3)nn2)c1`, the call was inactive.

Take `COc1ccc(N2CCN(CCCNC(=O)c3cc4sccc4n3C)CC2)cc1`: the compound was called inactive.

Take `Clc1ccc(-c2cnnc(-c3ccccn3)n2)cc1`: the call was inactive.

As for `O=[N+]([O-])c1ccc2c(c1Nc1ccccc1)=NC1(CCCCC1)N=2`, the outcome was inactive.

Regarding `C=CCn1c(=NC(=O)C2CCCCC2)sc2cc(NC(C)=O)ccc21`, the outcome was inactive.

For `CCc1ccccc1NC(=S)N(CCN(C)C)C(C)c1ccccn1` (configuration not stated), the outcome was inactive.

With `COc1cc(-c2nnc(NC(=O)CCS(=O)(=O)c3ccc(F)cc3)o2)cc(OC)c1OC`, the outcome was inactive.

For `CCOC(=O)c1ccc(N2C(=O)c3n[nH]c(C)c3C2c2ccccn2)cc1` (configuration not stated), the result was inactive.

For `Cc1cc2cc(CNC(=O)c3cccc([N+](=O)[O-])c3)ccc2n1C`, the compound was classed as inactive.

As to `CC(C)Oc1ccccc1/C=N/Nc1ccccc1[N+](=O)[O-]`, the result was inactive.

As for `CN1CCN(c2ccc([N+](=O)[O-])cc2C(=O)c2ccccc2)CC1`, the outcome was inactive.

Consider `Oc1ccc(/C=N/N(c2ccccc2)c2ccccc2)c(O)c1O`, for which the call was inactive.

As to `C/C(CC(C)C)=N/Nc1ccc([N+](=O)[O-])cc1[N+](=O)[O-]`, the call was inactive.

Regarding `Cc1cc(NC(=O)CSc2nnc(C)c(=O)[nH]2)no1`, the outcome was inactive.

Consider `COc1cccc(C(=O)NC(C)C(c2cccs2)N2CCOCC2)c1` (configuration not stated), for which the compound was classed as inactive.

Turning to `Cc1c2cc(O)c(=O)cc-2oc2cc(O)c(O)cc12`, the outcome was inactive.

In the case of `CCOc1ccc(N=Nc2c(=O)[nH]n3c(=O)c4c([nH]c23)CCCC4)cc1`, the outcome was inactive.

Turning to `O=c1oc2cc(Oc3ccc(C(F)(F)F)cc3[N+](=O)[O-])ccc2c2c1CCC2`, the result was inactive.

On to `CN1CCc2c(sc(NC(=O)Cc3ccccc3)c2C(N)=O)C1`, for which the result was inactive.

Regarding `CCOc1ccc(N2CSC3=C(C#N)C(c4ccco4)CC(=O)N3C2)cc1` (configuration not stated), the outcome was inactive.

For `CCCC(=O)NC(c1ccccc1)c1ccc2cccnc2c1O` (configuration not stated), the call was inactive.

Turning to `CN(C1=C(N2CCCCC2)C(=O)c2ccccc2C1=O)c1ccccc1`, the outcome was inactive.

As for `COc1cccc(/C=N/Nc2ccnc(=O)[nH]2)c1O`, the outcome was inactive.

In the case of `COc1cccc(C(=O)Cn2c(N3CCOCC3)nc3c2c(=O)n(C)c(=O)n3C)c1`, the result was inactive.

Turning to `COc1ccc(Nc2c([N+](=O)[O-])ccc3c2=NC2(CCCCC2)N=3)cc1`, the outcome was inactive.

In the case of `O=C(COC(=O)C1CC(=O)N(Cc2ccccc2)C1)c1ccc(Br)cc1` (configuration not stated), the result was inactive.

As to `O=C1C(NS(=O)(=O)c2ccccc2)=C(N2CCN(c3ccc(F)cc3)CC2)C(=O)c2ccccc21`, the outcome was inactive.

As to `COc1cccc(NC(=O)CSc2nnc(CNC(=O)c3ccccc3)n2C)c1`, the compound was called inactive.

As to `CCn1c(CNC(=O)c2cccc(C)c2)nnc1SCC(=O)Nc1cccc(OC)c1`, the outcome was inactive.

For `COc1ccccc1NS(=O)(=O)c1cccc(NC(=O)Cc2cccs2)c1`, the compound was called inactive.

On to `COc1cc2ccccc2cc1C(=O)Nc1nnc(-c2ccncc2)o1`, for which the outcome was inactive.

For `Cc1cccc(NC(=O)NC(C)C(c2cccs2)N2CCOCC2)c1` (configuration not stated), the compound was called inactive.

As to `Cc1ccc(S(=O)(=O)C2(C(=O)Nc3cccc(F)c3)CC2)cc1`, the result was inactive.

With `COc1ccc(NC(=O)CC2C(=O)N(c3cccc(OC)c3)C(=O)N2Cc2ccco2)cc1` (configuration not stated), the compound was called inactive.

As to `COC(=O)CSc1nnc(C)n1-c1cccc(C#N)c1`, the compound was classed as inactive.

Regarding `Cc1cc(C(F)F)nn1CC(=O)Nc1cc([N+](=O)[O-])ccc1F`, the outcome was inactive.

`Cc1cc(N(C)C)ccc1N=Nc1ccc(N)cc1`: the outcome was inactive.

For `CN1CCN(CCC(=O)N/N=C/c2cc([N+](=O)[O-])ccc2O)CC1`, the call was inactive.

Take `CCCCn1c(SCC(=O)N2CCCc3ccccc32)nc2c1c(=O)n(C)c(=O)n2C`: the call was inactive.

On to `CC(=O)c1cccc(S(=O)(=O)Nc2cccc(S(=O)(=O)NC3=NCCC3)c2)c1`, for which the compound was called inactive.

Consider `CC[n+]1c(/C=C/c2ccc(N(C)C)cc2)ccc2ccccc21`, for which the call was inactive.

As to `CCC(=O)NC(c1cccs1)c1cc([N+](=O)[O-])c2cccnc2c1O` (configuration not stated), the call was inactive.

As to `CCCCn1c(O)c(/C(CC)=N/N2CCCCC2c2cccnc2)c(=O)[nH]c1=S` (configuration not stated), the compound was classed as inactive.

Take `CCCCCCn1nc(C(=O)N(CC(C)C)c2c(N)n(CCCC)c(=O)[nH]c2=O)c2ccccc2c1=O`: the compound was classed as inactive.

On to `COc1cccc(NC(=O)CSc2nc3c(oc4ccccc43)c(=O)[nH]2)c1`, for which the result was inactive.

With `COc1cccc(/C=N/Nc2cc(N3CCOCC3)ncn2)c1O`, the result was inactive.

With `CCc1c(C)nc(Nc2nc(C)c3cc(OC)ccc3n2)[nH]c1=O`, the compound was called inactive.

For `O=C(Nc1cc(Cl)ccc1N1CCOCC1)c1cnccn1`, the outcome was inactive.

Turning to `COc1ccc(Nc2ncccc2C(=O)Nc2ccccc2)cc1`, the compound was called inactive.

Turning to `COc1ccc(OC)c(-n2c(SCC(N)=O)nnc2-c2c[nH]c3ccccc23)c1`, the result was inactive.

For the compound `Cc1ccnc2nc(C(=O)Nc3nc(-c4ccccn4)cs3)nn12`, the compound was classed as inactive.

On to `O=C(CSc1nnc(CCCOc2ccc(Cl)cc2Cl)o1)Nc1ccc(C(=O)O)cc1`, for which the compound was called inactive.

Consider `COc1ccc(NC(=O)CNS(=O)(=O)c2ccc(Cl)cc2)cc1OC`, for which the outcome was inactive.

Regarding `CC1=[N+](C)c2c(ccc3cccnc23)C1(C)C`, the compound was classed as inactive.

Regarding `CN(C)c1ccc(C=c2c3cc([N+](=O)[O-])ccc3n3c2cc(-c2ccccc2)[n+]3C)cc1`, the result was inactive.

As to `CC(c1cccs1)N(Cc1ccco1)C(=O)Nc1ccc(Cl)c(Cl)c1` (configuration not stated), the compound was classed as inactive.

Turning to `Cc1c(NC(=S)N/N=C\c2ccccc2O)c(=O)n(-c2ccccc2)n1C`, the result was inactive.

For `O=C(CS(=O)(=O)c1cn(Cc2ccc(Cl)cc2)c2ccccc12)N1CCCCC1`, the compound was called inactive.

On to `COC1=C(Nc2ccc(OC)cc2)C(=O)c2ccccc2C1=O`, for which the outcome was inactive.

`Cc1ccccc1NC(=O)CSc1nn2c(=O)c(C)nnc2s1`: the compound was called inactive.

Take `C(=N\Nc1nc2ccccc2[nH]1)/c1cccc2cccnc12`: the result was inactive.

As for `C[C@@H]1NC(=O)N[C@@H]1CCCCCC(=O)O`, the outcome was inactive.

`C=CCC1c2cccc(C(=O)O)c2C(=O)N1c1ccc(F)cc1` (configuration not stated): the result was inactive.

As to `Cc1cc(C)cc(NC2=C(N)C(=O)c3ccccc3C2=O)c1`, the outcome was inactive.

With `CCc1ccc(NC(=O)N(CCN2CCOCC2)Cc2ccc3c(c2)CCCN3CC)cc1`, the outcome was inactive.

As to `CCCc1nc(SCc2cccnc2)c2c(=O)n(C)c(=O)n(C)c2n1`, the call was inactive.

As to `Cc1ccccc1NC(=S)N(CCN(C)C)C(C)c1ccccn1` (configuration not stated), the call was inactive.

`Cc1ccc(S(=O)(=O)/N=C2\C=C(Nc3cccc(C(=O)O)c3)C(=O)c3ccccc32)cc1`: the compound was called inactive.

As to `CCCN(CCC)CCCNC(=O)CCNS(=O)(=O)c1ccc(Br)cc1`, the outcome was inactive.

`O=C(NCc1cccs1)c1cnc2sccn2c1=O`: the compound was called inactive.

As to `CN1CCc2c(sc(NC(=O)C3CCCCC3)c2C(N)=O)C1`, the call was inactive.

As to `COc1cc(N(C)C)ccc1C=c1c2ccccc2n2c1cc(-c1ccccc1)[n+]2C`, the call was inactive.

Regarding `O=C(NCc1cccnc1)C1c2ccccc2C(=O)N1C1CCCCCCC1` (configuration not stated), the compound was classed as inactive.

As to `CN(C)c1ccc(Cc2ccc(N(C)C)cc2)cc1`, the compound was called inactive.

With `Nc1nc(-c2ccccn2)nc(N)c1Cc1c(F)cccc1Cl`, the call was inactive.

Turning to `COC(=O)CNC(c1ccccc1)c1cc(C)ccc1NS(=O)(=O)c1ccc(C)cc1` (configuration not stated), the outcome was inactive.

Turning to `CN(C)CCCNC(=S)NCC(c1ccc(Cl)cc1Cl)c1c[nH]c2ccccc12` (configuration not stated), the compound was classed as inactive.

With `O=C(Nc1nc2c(s1)CCCC2)c1ccc(Br)s1`, the call was inactive.

For `Cc1cccc(N2CCN(C(=O)c3cc4ccccc4oc3=O)CC2)c1C`, the call was inactive.

For the compound `COc1cc(N/N=C/c2ccccc2O)ncn1`, the compound was classed as inactive.

Consider `CCOc1ccc(-c2nc(C#N)c(N3CCOCC3)o2)cc1`, for which the compound was called inactive.

As for `CCc1ccc(S(=O)(=O)/N=C2\C=C(Nc3ccc(O)cc3)C(=O)c3ccccc32)cc1`, the compound was classed as inactive.

For the compound `O=C(Nc1nc(-c2ccccc2)cs1)c1ccc(S(=O)(=O)N2CCc3ccccc32)cc1`, the outcome was inactive.

Consider `c1ccc(-c2nc(-c3ccncc3)n[nH]2)nc1`, for which the compound was called inactive.

For the compound `Oc1cccc2ccc(Nc3ccccn3)nc12`, the result was inactive.

On to `O=C(N/N=C/c1ccccc1O)C1SCCCS1`, for which the compound was classed as inactive.

Regarding `CCCCOc1cccc(-c2nnc(NC(=O)CSc3ccc(C)cc3)s2)c1`, the compound was classed as inactive.

These data come from PubChem BioAssay AID540257 (Southern Research Specialized Biocontainment Screening …, 2011).
